N370S GC mod – inhibitors or activators of N370S glucocerebrosidase for Gaucher disease; N370S GC spleen homogenate, 4MU-glucoside fluorescence; Potency, µM (titrated, usually from 59.4 µM), without a hit: at the highest dose activity change, negative = inhibition, actives largely listed as inhibitors; 330,000 tested, 0.092% active;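 further: potency means the concentration at half of the fitted maximal effect; 0% = full enzyme activity and -100% = no enzyme basal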
GAA glycogen – alters human alpha-glucosidase cleavage of glycogen; recombinant GAA, glycogen substrate, Amplex Red glucose oxidase fluorescence; Potency, µM (titrated, usually from 76.4 µM), inactives show at the top dose activity change, negative = inhibition, most hits filed as inhibitors; 300,000 tested, 0.38% active;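 further: potency means the concentration at half of the fitted maximal effect; 0% = full enzyme reaction and -100% = no-enzyme basal signal; the screen sought inhibitors and activators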
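Natural-substrate format: glycogen cleavage by 4 nM human enzyme, glucose read by Amplex Red coupling (Ex 573, Em 610 nm). Normalized to enzyme and no-enzyme controls.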
GAA inh – alpha-glucosidase (human) inhibition; P10253; purified human GAA, 4-MU-alpha-glucoside fluorescence; Potency, µM (titrated, usually from 76.9 µM), for inactives: top-dose activity change, negative = inhibition, actives largely listed as inhibitors; 200,000 tested, 0.005% active;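 further: potency means the concentration at half of the fitted maximal effect; plate controls were uninhibited enzyme wells for no effect and no-enzyme background for full effect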
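Enzyme (4 nM final) mixed with compound (up to 77 uM), then 4-MU-alpha-D-pyranoside (400 uM final) added; 20 min at room temperature, pH 5.0. Reaction stopped at pH 10, fluorescence read, AC50 derived by Hill fit.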
GAA spleen mod – inhibits or activates alpha-glucosidase in human spleen homogenate; Potency, µM (series often up to 79.9 µM), for inactives: at the top dose activity change, negative = inhibition, actives largely listed as inhibitors; human spleen homogenate, 4-MU-alpha-glucoside fluorescence; AID 2112; 240,000 tested, 0.006% active; P10253;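 further: potency means the concentration at half of the fitted maximal effect; 0% = enzyme with vehicle and -100% = no enzyme basal signal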
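Compounds were titrated against alpha-glucosidase in spleen homogenate at pH 5.0, with 1 mM 4-methylumbelliferyl substrate for 40 min at 37 C. Reactions were quenched with pH 10 NaOH/glycine and fluorescence measured.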
aGal spleen mod – alpha-galactosidase A (human) modulation; human spleen homogenate, 4MU-alpha-Gal fluorescence, 40 min; Potency, µM (series often up to 80 µM), for inactives: at the highest dose activity change, negative = inhibition, hits mostly inhibitors; 240,000 tested, 0.008% active; AID 2107;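 further: potency means the concentration at half of the fitted maximal effect; 0% = enzyme with vehicle and -100% = no enzyme basal signal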
Target sequence (P06280 32-429 limits assumed): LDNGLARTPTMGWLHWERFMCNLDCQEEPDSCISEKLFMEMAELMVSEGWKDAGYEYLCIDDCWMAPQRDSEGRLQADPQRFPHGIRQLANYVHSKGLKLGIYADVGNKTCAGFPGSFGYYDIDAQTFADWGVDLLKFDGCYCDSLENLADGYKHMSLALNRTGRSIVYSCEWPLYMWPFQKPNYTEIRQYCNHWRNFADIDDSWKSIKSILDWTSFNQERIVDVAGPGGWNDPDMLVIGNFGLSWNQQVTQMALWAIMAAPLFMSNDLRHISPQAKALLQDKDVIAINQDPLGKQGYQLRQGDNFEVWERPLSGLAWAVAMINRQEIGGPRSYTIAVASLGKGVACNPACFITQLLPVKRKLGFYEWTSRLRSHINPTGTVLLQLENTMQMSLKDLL
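qHTS titration in buffer at pH 5.0. Alpha-galactosidase activity in spleen homogenate was measured via 4-methylumbelliferone release from 1 mM fluorogenic substrate after 40 min at 37C and a pH 10 stop. AC50 came from Hill fits of control-normalized data.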
GLA inh pH 4.5 – blocks human alpha-galactosidase A at pH 4.5; 230,000 tested, under 10 active; purified enzyme, 4-MU-alpha-Gal fluorescence, pH 4.5; activity change, negative = inhibition, % at 105 µM; P06280;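 further: 0% = full activity with enzyme and -100% = basal without enzyme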
* marks the source's active call; other numbers are inactive results; [ ] = remark or other dose. In the library only some 0.41% were active in any assay of this set; here they are far more common. The call rests on the fitted dose curve; in most records, active means well fitted curve in the direction sought with a large enough effect; inconclusive means small, poorly fitted or top-dose-only effect, or another doubt; inactive means no such curve, though single readings can be large; an effect the other way counts as inactive or inconclusive.

How did Cc1ccc(CNC(=O)CN(c2cc(C)cc(C)c2)S(=O)(=O)c2c(C)[nH]c(=O)[nH]c2=O)cc1 do in these assays?
GAA glycogen: -12.9%[76.3 µM]

What do the screens show for `Cc1ccc2[nH]c(C)c(/C=N/Nc3nc4ccccc4s3)c2c1`?
N370S GC mod: 14.9%[12.8 µM]; GAA glycogen: 15.7µM*; GAA inh: -1.5%; GAA spleen mod: -13.3%; aGal spleen mod: -4.3%; GLA inh pH 4.5: 0.7

What do the screens show for `O=C(N/N=C/c1ccc(O)c(O)c1)c1ccc(CSc2cccc3cccnc23)cc1`?
N370S GC mod: -4.7%; GAA glycogen: 14.1µM*; GAA inh: -7.7%; GAA spleen mod: -4.8%; aGal spleen mod: -1.7%; GLA inh pH 4.5: -2.0

Results for COc1ccc2c(Sc3ccc(Cl)cc3)c(C(=O)N3CCCCC3)[nH]c2c1 ?
GAA glycogen: 6.9%[76.3 µM]

What do the screens show for `CCOC(=O)N1CC(C)N(/[N+]([O-])=N/Oc2ccc([N+](=O)[O-])cc2[N+](=O)[O-])CC1C` (configuration not stated)?
N370S GC mod: -7.6%; GAA spleen mod: -11.1%; aGal spleen mod: -3.4%

Results for COc1cccc(-c2nccc(NCc3cccs3)n2)c1 ?
N370S GC mod: 3.98µM*; GAA spleen mod: 8.7%; aGal spleen mod: 5.4%

How did CCC(C)(C)n1nnnc1C(c1ccc2ncccc2c1)N1CCN(c2ccc(O)cc2)CC1 (configuration not stated) do in these assays?
N370S GC mod: inconclusive; GAA glycogen: 1.41µM*; GAA spleen mod: 2.8%; aGal spleen mod: -0.2%; GLA inh pH 4.5: 1.1

How did Cc1ccc(-c2nc(Nc3ccc(N4CCOCC4)cc3)c3ccccc3n2)cc1 do in these assays?
N370S GC mod: 14.1µM*; GAA glycogen: -8.6%; GAA spleen mod: -0.9%; aGal spleen mod: 8.8%; GLA inh pH 4.5: -13.0

Results for CCOC(=O)/C(C#N)=C\c1ccc(N2CCN(C/C=C/c3ccccc3)CC2)cc1 ?
N370S GC mod: 15.8µM*; GAA glycogen: -8.0%; GAA inh: -14.6%; GAA spleen mod: 1.7%; aGal spleen mod: 1.0%; GLA inh pH 4.5: -8.6

Results for Cc1nnsc1C(=O)NNc1ccc(C(C)C)cc1 ?
N370S GC mod: -23.1%; GAA glycogen: -11.2%; GAA inh: -12.6%; GAA spleen mod: 3.4%; aGal spleen mod: 4.1%; GLA inh pH 4.5: -1.3

What do the screens show for `CCOC(=O)c1c(C)n(C)c2ccc(O)c(CN(C)C)c12`?
N370S GC mod: -4.2%; GAA glycogen: 25.1µM*; GAA inh: -8.1%; GAA spleen mod: -12.9%; aGal spleen mod: 6.9%; GLA inh pH 4.5: -5.4

How did NC(=S)N/N=C1/CCSc2ccc3ccccc3c21 do in these assays?
N370S GC mod: inconclusive; GAA glycogen: 28.2µM*; GAA inh: -14.7%; GAA spleen mod: -6.7%; aGal spleen mod: 5.2%; GLA inh pH 4.5: -14.5

Results for Cc1ccc(C)c2sc(N)nc12 ?
N370S GC mod: -11.3%; GAA glycogen: -8.3%; GAA inh: 2.0%; GAA spleen mod: 11.8%; aGal spleen mod: 6.4%; GLA inh pH 4.5: 0.0

Results for COc1cc(/C=C/c2cc(C(=O)O)c3ccccc3n2)cc(OC)c1O ?
N370S GC mod: -4.1%; GAA glycogen: 14.1µM*; GAA inh: -4.7%; GAA spleen mod: -14.0%; aGal spleen mod: -11.6%; GLA inh pH 4.5: -0.5

How did COc1cc(CNc2ccc3[nH]c(=O)[nH]c3c2)ccc1OCC(=O)NC(C)(C)C do in these assays?
N370S GC mod: -7.8%; GAA glycogen: inconclusive; GAA inh: -3.3%; GAA spleen mod: -3.1%; aGal spleen mod: -5.4%; GLA inh pH 4.5: -5.7

Results for CC(C)(C)C1CCc2c(sc(NC(=O)c3noc4c3CCCC4)c2C#N)C1 (configuration not stated) ?
GAA glycogen: -11.6%[76.3 µM]

Results for CO[C@@H]1COC(=O)[C@H](C)NC(=O)[C@@H](C)COC(=O)[C@H](C)NC(=O)C/C=C\[C@H]1C ?
N370S GC mod: 5.2%[12.8 µM]; GAA spleen mod: 5.9%[17.4 µM]; aGal spleen mod: 12.9%[17.5 µM]

Results for CC(=O)Nc1ccc(N/C=C/C(=O)C(C)(C)C)cc1 ?
N370S GC mod: 1.0%; GAA glycogen: -15.5%; GAA inh: -2.2%; GAA spleen mod: -3.8%; aGal spleen mod: -6.7%; GLA inh pH 4.5: -6.4

Results for O=C(O)c1cccc(N/N=C/c2cccc3ccccc23)c1 ?
N370S GC mod: -9.0%; GAA glycogen: 31.6µM*

How did Cc1ccccc1S(=O)(=O)NNC(=O)C(=O)NNc1ccccn1 do in these assays?
N370S GC mod: 4.0%; GAA glycogen: 3.55µM*; GAA inh: -2.0%; GAA spleen mod: 3.8%; aGal spleen mod: -2.1%; GLA inh pH 4.5: -1.8

How did COc1cccc(C(=O)/C=C/Nc2cc(C)ccc2O)c1 do in these assays?
N370S GC mod: 0.3%; GAA glycogen: 28.2µM*; GAA inh: -4.8%; GAA spleen mod: -17.1%; aGal spleen mod: 1.9%; GLA inh pH 4.5: -14.5

Results for COc1ccc(-c2nc3cccc(C)n3c2NCC2CCCO2)cc1O (configuration not stated) ?
N370S GC mod: 6.6%; GAA glycogen: -6.2%; GAA inh: 11.5%; GAA spleen mod: -1.4%; aGal spleen mod: -9.0%; GLA inh pH 4.5: 5.2

What do the screens show for `Nc1ccc(C(=O)C(=O)c2ccc(N)cc2)cc1`?
N370S GC mod: -13.9%; GAA glycogen: -6.9%; GAA spleen mod: -6.1%; aGal spleen mod: -3.6%; GLA inh pH 4.5: -4.1

Results for COc1cc(-c2nc3ccccn3c2NCC2CCCO2)ccc1O (configuration not stated) ?
N370S GC mod: -11.3%; GAA glycogen: 28.2µM*; GAA inh: 2.9%; GAA spleen mod: 1.3%; aGal spleen mod: 8.2%; GLA inh pH 4.5: 7.5

What do the screens show for `COc1ccc(CNc2nc(-c3cccnc3)nc3ccccc23)c(OC)c1`?
N370S GC mod: 11.2µM*; GAA spleen mod: 1.6%; aGal spleen mod: -24.8%

Results for S=C(NCc1ccco1)N/N=C/c1ccc(Cl)cc1 ?
N370S GC mod: 9.3%; GAA glycogen: 10.7%; GAA inh: -2.0%; GAA spleen mod: -12.2%; aGal spleen mod: -9.4%; GLA inh pH 4.5: 2.8

What do the screens show for `COc1ccc(C)cc1NC(=O)C1CCN(S(C)(=O)=O)CC1`?
N370S GC mod: -0.5%; GAA glycogen: 35.5µM*

How did Cc1ccccc1NS(=O)(=O)c1ccc(C(=O)N2CCCC2)cc1 do in these assays?
N370S GC mod: 2.1%

How did O=C(NC1=NCCS1)C1Cc2ccccc2CN1C(=O)c1ccccc1 (configuration not stated) do in these assays?
N370S GC mod: 4.6%; GAA glycogen: 3.98µM*; GAA inh: -9.6%; GAA spleen mod: -0.9%; aGal spleen mod: 11.0%; GLA inh pH 4.5: -4.1

What do the screens show for `N#Cc1nc(Cc2ccccc2)oc1NCc1ccccc1`?
N370S GC mod: 7.5%; GAA glycogen: 50.1µM*; GAA inh: -4.2%; GAA spleen mod: -4.8%; aGal spleen mod: -2.2%; GLA inh pH 4.5: -7.5

Results for CCCn1c(=O)c2sccc2n2c(CCCC(=O)Nc3ccc(Oc4ccccc4)cc3)nnc12 ?
GAA glycogen: -14.5%[76.3 µM]

High-throughput results: PubChem BioAssay, National Center for Advancing Translational Sciences (NCATS)
